Where a name gives a salt, the structure may show the parent alone.
system: A549; assay: Euclidean distance of Cell Painting phenotypic profile (signed KS, 77 features) to DMSO centroid (dimensionless distance); 5 or 10 uM (library dependent); higher = stronger phenotypic change vs DMSO (phenoactivity); conditions: 48 h
Outline: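 Five cancer lines and a healthy fibroblast line received library compounds at 10 or 5 uM (library-dependent, 0.1% DMSO final) for 48 h. Stained cells were imaged confocally at 20X (9 fields/well). Harmony extracted 77 features, each scored as a signed Kolmogorov-Smirnov statistic against same-plate vehicle wells. Profiles were plate-position corrected, correlation-weighted and replicate-averaged at the top dose. Phenoactivity is the Euclidean distance from each profile to the median vehicle profile.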

Row | Compound | Euclidean distance
1 | COCCCN1CCC(NC(=O)c2cc(Cl)c(N)c3c2OCC3)CC1 [Prucalopride Succinat] | 0.777
2 | OC[C@H]1O[C@@H](Oc2cc(O)cc(/C=C/c3ccc(O)cc3)c2)[C@H](O)[C@@H](O)[C@@H]1O [Polydatin] | 2.03
3 | C[N+](C)(C)NCCC(=O)[O-] [Mildronate] | 1.05
4 | CN[C@@H]1[C@H](O)[C@H](NC)[C@H]2O[C@@]3(O)C(=O)C[C@@H](C)O[C@H]3O[C@@H]2[C@H]1O [Spectinomycin HCl] | 0.814
5 | Cn1cnc2c(F)c(Nc3ccc(Br)cc3F)c(C(=O)NOCCO)cc21 | 2.89
6 | C/C(=N\NC(=S)N1CCC1)c1ccccn1 | 3.49
7 | CCCCOc1nc(N)c2c(n1)N(Cc1cccc(CN3CCCC3)c1)CC(=O)N2 | 0.517
8 | CN1CCc2cc3c(cc2C(=O)Cc2ccc4c(c2C1)OCO4)OCO3 [Protopine] | 1.36
9 | O=C(O)CCCc1cc2cc(Cl)ccc2n1S(=O)(=O)c1ccc2ncsc2c1 [Lanifibranor(IVA-337)] | 0.787
10 | Nc1ncccc1-c1nc2ccc(-c3ccccc3)nc2n1-c1ccc(C2(N)CCC2)cc1 [Miransertib (ARQ 092) HCl] | 4.1
11 | CCC[C@@H]1C[C@@H](C(=O)N[C@@H]([C@H]2O[C@H](SC)[C@H](O)[C@@H](O)[C@H]2O)[C@@H](C)O)N(C)C1 [Lincomycin HCl] | 0.984
12 | c1ccc(-c2nn3c(c2-c2ccnc4cc(OCCN5CCOCC5)ccc24)CCC3)nc1 | 0.959
13 | Cc1c(-c2ccnn2C)cc(C(=O)NCc2ccc(S(C)(=O)=O)cn2)c(=O)n1-c1cccc(C(F)(F)F)c1 [Alvelestat (AZD9668)] | 1.73
14 | CCCCC(=O)N(Cc1ccc(-c2ccccc2-c2nnn[nH]2)cc1)[C@H](C(=O)O)C(C)C [Valsartan] | 1.17
15 | CN1C(C(=O)Nc2ccccn2)=C(O)c2sc(Cl)cc2S1(=O)=O [Lornoxicam] | 0.623
16 | O=C(O)Cn1nnc(-c2cc(N3CCC(Oc4cc(F)ccc4Br)CC3)no2)n1 | 1.38
17 | CC[N+](C)(C)c1cccc(O)c1 [Edrophonium chloride] | 0.865
18 | N=C1CCCN1Cc1[nH]c(=O)[nH]c(=O)c1Cl.O=c1[nH]c(=O)n([C@H]2C[C@H](O)[C@@H](CO)O2)cc1C(F)(F)F | 3.48
19 | NC(CO)C(=O)NNCc1ccc(O)c(O)c1O (centres undefined) [Benserazide HCl] | 0.748
20 | O=C(/C=C/c1ccc(O)cc1)c1ccc(O)cc1O [Isoliquiritigenin] | 1.2

Row | Compound | Euclidean distance
21 | O=C1C(O)=C([C@H]2CC[C@H](c3ccc(Cl)cc3)CC2)C(=O)c2ccccc21 [Atovaquone] | 0.846
22 | C=CCc1ccccc1OCC(O)CNC(C)C (centres undefined) [Alprenolol hydrochloride] | 0.761
23 | CCN1CCCC1CNC(=O)c1cc(S(=O)(=O)CC)c(N)cc1OC (centres undefined) [Amisulpride] | 0.717
24 | C#C[C@]1(O)CC[C@H]2[C@@H]3CCC4=CC(=O)CC[C@@H]4[C@H]3CC[C@@]21C [Norethindrone] | 0.864
25 | N#C/C(=C\c1ccc(O)c(O)c1)C(=O)NCc1ccccc1 [AG-490 (Tyrphostin B42)] | 1.52
26 | CN1CCc2c(c3ccccc3n2Cc2ccc(C(=O)NO)cc2)C1 [Tubastatin A HCl] | 0.832
27 | Oc1c(Cl)cc(Cl)c(Cl)c1Cc1c(O)c(Cl)cc(Cl)c1Cl [Hexachlorophene] | 1.62
28 | CN1CC2c3ccccc3Oc3ccc(Cl)cc3C2C1 (centres undefined) [Asenapine] | 0.811
29 | COc1cc2c(N3CCN(C(=O)Nc4ccc(OC(C)C)cc4)CC3)ncnc2cc1OCCCN1CCCCC1 [Tandutinib (MLN518)] | 1.73
30 | CCOC(=O)[C@H](CCc1ccccc1)N[C@@H](C)C(=O)N1[C@H](C(=O)O)C[C@@H]2CCC[C@@H]21 [Ramipril] | 0.735
31 | NC1(Cc2ccc(Cl)cc2)CCN(c2ncnc3[nH]ccc23)CC1 | 1.13
32 | O=C(O)c1ccc2c(c1)nc(Nc1cccc(Cl)c1)c1ccncc12 [CX-4945 (Silmitasertib)] | 1.44
33 | CC(C)CN(C[C@@H](O)[C@H](Cc1ccccc1)NC(=O)O[C@H]1CCOC1)S(=O)(=O)c1ccc(N)cc1 [Amprenavir] | 1.29
34 | CC(C)C[C@H](NC(=O)CNC(=O)[C@H](Cc1ccc(O)cc1)NC(=O)[C@H](CO)NC(=O)[C@H](Cc1c[nH]c2ccccc12)NC(=O)[C@H](Cc1cnc[nH]1)NC(=O)[C@@H]1CCC(=O)N1)C(=O)N[C@@H](CCCNC(=N)N)C(=O)N1CCC[C@H]1C(=O)NCC(N)=O [Gonadorelin Acetate] | 1.23
35 | CNCC[C@H](Oc1cccc2ccccc12)c1cccs1 [Duloxetine HCl] | 1.43
36 | CCOC(=O)c1ccc(OC(=O)CCCCCNC(=N)N)cc1 [Gabexate Mesylate] | 0.886
37 | O=C(O)c1cn(-c2ccc(F)cc2)c2cc(N3CCNCC3)c(F)cc2c1=O [Sarafloxacin HCl] | 0.812
38 | COc1ccccc1OCC(O)CO (centres undefined) [Guaifenesin] | 0.957
39 | COc1ccc(C2CNC(=O)C2)cc1OC1CCCC1 (centres undefined) [Rolipram] | 1.51
